The nature of experiment [1]: NFAT Signaling Pathway (AID 444; active means well fitted curve in either direction with a large enough effect, not every such curve was filed as active;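 further: carbachol stimulus at about its EC50 of 1 µM final; on the % scale 0 is the no-effect control and ±100 the full control effect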). The note with it: Jurkat NFAT-bla M1, carbachol, beta-lactamase ratio, 5 h; at 17.2 µM (top of the series) unless noted. The essentials: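 Jurkat cells carrying an NFAT-driven β-lactamase reporter and co-transfected muscarinic M1 receptor were treated with compound plus carbachol (1 uM final, an EC50 level) for 5 h at 37 °C. CCF4 loading followed for 1 h at RT; 460/530 nm ratio gave %activity.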

Experiment [2] in a line: Stat Signaling Pathway (AID 446; active means well fitted curve in either direction with a large enough effect, not every such curve was filed as active;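 further: ME-180 cervical cancer cells given 40 pM IL-6 alongside compound; SIE-controlled beta-lactamase reporter measured as 460/530 nm FRET emission ratio; on the % scale 0 is the no-effect control and ±100 the full control effect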). The essentials:
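Emission at 460 and 530 nm (excitation 405 nm) reports SIE-controlled beta-lactamase in ME-180 cells. Cells received compound with 40 pM IL-6 for 5 hrs at 37 C; data scaled between 300 pM IL-6 and 125 nM JAK-inhibitor controls.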

The nature of experiment [3]: S16 Schwann cell viability assay (CellTiter-Glo assay) (AID 624031).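 Further: native untransfected S16 rat Schwann cells; plate controls were DMSO-treated cells for no effect and cell-free wells for full effect; nearly all actives have a fitted effect of over 70% in size.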 The essentials:
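Counter-screen for cytotoxicity: parental S16 rat Schwann cells lacking the PMP22 reporters, treated 24 h with compound, viability from cellular ATP by CellTiter-Glo luminescence, normalized to DMSO (0%) and no-cell wells.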
(In general: Cellular ATP, detected with luciferase, serves as a proxy for viable cell number.)

A short description of experiment [4]: S16 Schwann cell PMP22 intronic element firefly luciferase assay (AID 624032).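 Further: plate controls were DMSO for no effect and PTC124 positive control mean for full effect; nearly all actives have a fitted effect of over 30% in size.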 The essentials: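 Rat S16 Schwann cells stably carrying a PMP22 intronic element-driven Fluc reporter were seeded overnight, then exposed to compounds for 24 h at 37 °C. Luminescence was normalized to PTC124 (positive control) and DMSO (0% activity).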
The next experiment relates to 7G8. Description: qHTS profiling for inhibitors of Plasmodium falciparum proliferation (AID 504749). Further: nearly all actives have a fitted effect of over 60% in size. Further: potency means the concentration at half of the fitted maximal effect. The note with it: P. falciparum in erythrocytes, SYBR Green DNA, 72 h; series mostly up to 12.8 µM. The essentials: (§1)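 Fluorescence of SYBR Green-bound parasite DNA, read at 485/535 nm, served as the growth measure. Infected erythrocytes were cultured with compound 72 h; artemisinin (0.29 uM) and DMSO wells defined the normalization range.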
A general note: Quantitative high-throughput screening tests each substance at several concentrations.

In a further experiment the test system is CP260. Described as above. The note with it: P. falciparum in erythrocytes, SYBR Green DNA, 72 h; series mostly up to 12.8 µM. The gist of the method: as §1
In another experiment the test system is DIV17. Described as above. The note with it: P. falciparum in erythrocytes, SYBR Green DNA, 72 h; series mostly up to 12.8 µM. The essentials:
as §1

The next experiment concerns GB4. The experiment is described as above. The settings on record: P. falciparum in erythrocytes, SYBR Green DNA, 72 h; series mostly up to 12.8 µM. The essentials: as §1
The next experiment relates to ICS. The experiment is described as above. The note with it: P. falciparum in erythrocytes, SYBR Green DNA, 72 h; series mostly up to 12.8 µM. The gist of the method: as §1
For a further experiment, the system named is W2. The experiment is described as above. The note with it: P. falciparum in erythrocytes, SYBR Green DNA, 72 h; series mostly up to 12.8 µM. The essentials: as §1
In experiment [5] the target is Cytochrome P450 2D6 (Homo sapiens) (UniProt P10635). As to the kind of experiment: qHTS Assay for Inhibitors and Substrates of Cytochrome P450 2D6 (AID 891). Further: potency means the concentration at half of the fitted maximal effect; nearly all actives have a fitted effect of over 60% in size. The essentials: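 Luminescent read-out of luciferin formed by 5 nM human CYP2D6 demethylating 30 uM Luciferin-ME EGE (Km level) over 60 min at room temperature after NADPH regeneration addition. Data normalized to full inhibition by 1.43 uM quinidine.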
Sequence of Cytochrome P450 2D6 (Homo sapiens) (P10635 whole entry, looked up): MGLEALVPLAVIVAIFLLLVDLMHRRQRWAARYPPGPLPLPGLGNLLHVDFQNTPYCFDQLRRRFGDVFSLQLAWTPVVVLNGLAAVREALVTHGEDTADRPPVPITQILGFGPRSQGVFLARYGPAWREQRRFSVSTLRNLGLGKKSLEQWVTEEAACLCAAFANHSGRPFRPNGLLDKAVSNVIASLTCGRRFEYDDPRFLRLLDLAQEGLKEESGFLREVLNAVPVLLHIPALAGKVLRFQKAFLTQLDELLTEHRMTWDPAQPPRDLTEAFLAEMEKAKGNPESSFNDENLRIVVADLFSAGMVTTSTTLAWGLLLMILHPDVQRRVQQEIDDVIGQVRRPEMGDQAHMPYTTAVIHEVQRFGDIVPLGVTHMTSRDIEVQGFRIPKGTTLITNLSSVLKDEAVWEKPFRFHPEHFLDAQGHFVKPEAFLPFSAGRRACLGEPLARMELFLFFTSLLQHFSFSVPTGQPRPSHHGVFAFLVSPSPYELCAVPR

Experiment [6] addresses Cytochrome P450 2C9 (Homo sapiens) (UniProt P11712). As to the kind of experiment: qHTS Assay for Inhibitors and Substrates of Cytochrome P450 2C9 (AID 883). Further: nearly all actives have a fitted effect of over 60% in size. Further: potency means the concentration at half of the fitted maximal effect. On activity change, negative = inhibition: on the % scale 0 is the no-effect control and ±100 the full control effect. The essentials: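 A luminogenic readout tracked human CYP2C9 (10nM) converting deoxyluciferin (100uM, at KM) in 25mM KPO4 during 60 min at 37C with regenerated NADPH. Values normalized to 57uM sulphaphenazole as complete inhibition.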

The target in experiment [7] is Cytochrome P450 3A4 (Homo sapiens) (UniProt P08684). Description: qHTS Assay for Activators of Cytochrome P450 3A4 (AID 885). Further: nearly all actives have a fitted effect of over 65% in size. The essentials:
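Activators are scored by enhanced luminescence from CYP3A4 conversion of luciferin-PPXE (25uM, equal to KM) to luciferin, after 60 min at RT with an NADPH-regenerating system.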

The subject of the next experiment is CP203. As to the kind of experiment: qHTS profiling for inhibitors of Plasmodium falciparum proliferation (AID 504749). Further: nearly all actives have a fitted effect of over 60% in size. Further: potency means the concentration at half of the fitted maximal effect. The settings on record: P. falciparum in erythrocytes, SYBR Green DNA, 72 h; series mostly up to 12.8 µM. The gist of the method: as §1
The test system of a further experiment is CP215. The description is as above. The settings on record: P. falciparum in erythrocytes, SYBR Green DNA, 72 h; series mostly up to 12.8 µM. The gist of the method: as §1
The next experiment concerns CP335. Described as above. The note with it: P. falciparum in erythrocytes, SYBR Green DNA, 72 h; series mostly up to 12.8 µM. The essentials: as §1
The test system of a further experiment is DFO2036. The experiment is described as above. The note with it: P. falciparum in erythrocytes, SYBR Green DNA, 72 h; series mostly up to 12.8 µM. The essentials: as §1
Experiment [8] in a line: Confirmation and Secondary Assay for Modulators of Hemoglobin Beta Chain Splicing at IVS2 654 locus (AID 910).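 Further: per-well total GFP intensity by laser scanning cytometry after 2-day treatment; % of control where 0% means no effect.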 The essentials:
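HeLa cells stably carrying EGFP interrupted by mutant beta-globin IVS2-654 intron (CMV-driven) were treated with compound for 2 days at 37C; corrected splicing was scored as total peak GFP intensity per well (488 nm excitation, 500-520 nm emission).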

Structures are written as SMILES. Unmarked numbers belong to inactive results. Records with an inconclusive call do not appear. Calls of active or inactive are those of the source. Unless noted, the call rests on the fitted dose curve; in most records, active means well fitted curve in the direction sought with a large enough effect; inconclusive means small, poorly fitted or top-dose-only effect, or another doubt; inactive means no such curve, though single readings can be large; an effect the other way counts as inactive or inconclusive.

Sequence of Cytochrome P450 2C9 (Homo sapiens) (P11712 whole entry, looked up): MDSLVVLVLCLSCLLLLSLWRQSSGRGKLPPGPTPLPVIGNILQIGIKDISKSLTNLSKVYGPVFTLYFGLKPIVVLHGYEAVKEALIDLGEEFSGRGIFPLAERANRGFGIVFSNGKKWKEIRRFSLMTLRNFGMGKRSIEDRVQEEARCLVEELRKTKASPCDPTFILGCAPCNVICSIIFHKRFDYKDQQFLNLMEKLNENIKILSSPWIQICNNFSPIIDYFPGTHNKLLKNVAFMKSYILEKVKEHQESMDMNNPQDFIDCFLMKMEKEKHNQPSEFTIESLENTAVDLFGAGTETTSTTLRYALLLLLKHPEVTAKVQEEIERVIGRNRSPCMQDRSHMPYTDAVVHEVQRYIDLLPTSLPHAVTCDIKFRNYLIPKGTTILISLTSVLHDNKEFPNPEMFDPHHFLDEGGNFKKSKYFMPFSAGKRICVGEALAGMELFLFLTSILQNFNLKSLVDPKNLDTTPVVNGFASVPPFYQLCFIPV
Sequence of Cytochrome P450 3A4 (Homo sapiens) (P08684 whole entry, looked up): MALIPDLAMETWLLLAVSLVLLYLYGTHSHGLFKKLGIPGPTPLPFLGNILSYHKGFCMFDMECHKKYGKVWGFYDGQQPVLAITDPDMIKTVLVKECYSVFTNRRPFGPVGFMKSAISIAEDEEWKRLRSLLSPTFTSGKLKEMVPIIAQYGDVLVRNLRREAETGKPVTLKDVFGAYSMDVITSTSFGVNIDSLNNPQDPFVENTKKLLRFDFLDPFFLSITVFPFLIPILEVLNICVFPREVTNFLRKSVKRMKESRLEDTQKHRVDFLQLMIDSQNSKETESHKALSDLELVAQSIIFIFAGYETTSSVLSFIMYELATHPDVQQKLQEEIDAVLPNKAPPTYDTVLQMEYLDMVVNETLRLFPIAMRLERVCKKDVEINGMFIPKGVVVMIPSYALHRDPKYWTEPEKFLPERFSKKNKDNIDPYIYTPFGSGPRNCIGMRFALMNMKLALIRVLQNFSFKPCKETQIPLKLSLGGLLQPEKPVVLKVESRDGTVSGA

Regarding `C=C(C)[C@H]1CC[C@]2(C(=O)O)CC[C@]3(C)[C@@H](CC[C@H]4[C@@]5(C)CC[C@@H](O)C(C)(C)[C@@H]5CC[C@@]43C)[C@H]12`, the activity change, negative = inhibition in experiment [1] is -3.55%.
For the molecule `CC1(C)O[C@H]2C[C@@H]3[C@H]4CCC5=CC(=O)CC[C@@]5(C)[C@]4(F)[C@@H](O)C[C@@]3(C)[C@@]2(C(=O)CCl)O1`, the activity change, negative = inhibition in experiment [1] was 17.6%. Further, the result in experiment [2] and in [3] was inactive. Besides, the Potency entry in experiment [4] is “inactive”. The Potency in the experiment on 7G8 was 1.58 µM (active); in the experiment with CP260, 3.16 µM (active); with DIV17 it was 6.42 µM (active); with GB4 it was 5.73 µM (active); in the experiment on ICS it was 0.891 µM (active); with W2 it was 4.55 µM (active).
With `O[C@@](CCN1CCCCC1)(c1ccccc1)[C@@H]1C[C@H]2C=C[C@@H]1C2`, in experiment [2], the molecule was called inactive. Besides, in experiment [5], the Potency is 2 µM (active).
On to `C[C@@H]1C[C@@H]2[C@H]3CCC4=CC(=O)C=C[C@]4(C)[C@]3(F)[C@@H](O)C[C@]2(C)[C@@]1(O)C(=O)CO`, for which the activity change, negative = inhibition in experiment [1] is -9.85%. For the same molecule, the result in [2] was inactive.
`CCC[C@H]1C[C@H](C(=O)N[C@H]([C@@H]2O[C@H](SC)[C@@H](O)[C@H](O)[C@@H]2O)[C@H](C)O)N(C)C1`: in [1], the activity change, negative = inhibition was -5.24%. For the same molecule, in [2], the molecule was called inactive. In addition, in experiment [6], the Potency result is “inactive”.
Consider `CC=C(/C(=C/C)c1ccc(O)cc1)c1ccc(O)cc1`, for which the molecule was classed as inactive in experiment [2] and in [3]. Besides, the Potency in experiment [6] is 0.794 µM (active). The Potency result (in experiment [7]; in experiment [4]; with 7G8; with CP203; in the experiment on CP215; in the experiment on CP260) was “inactive” each time. Also, the Potency entry with CP335, in the experiment with DFO2036, with DIV17, in the experiment on GB4, in the experiment on ICS and with W2 was “inactive” in each case.
Take `Cc1onc(-c2c(F)cccc2Cl)c1C(=O)N[C@H]1C(=O)N2[C@H]1SC(C)(C)[C@H]2C(=O)O`: in [1], the activity change, negative = inhibition is -12.5%. The molecule was classed as inactive in experiment [2].
Take `COc1cc2c(cc1OC)-c1cc3ccc(OC)c(OC)c3c[n+]1CC2`: the activity change, negative = inhibition in [1] was -18.1%. The molecule was classed as inactive in experiment [2]. In experiment [8], the Potency result is “inactive”.
For the molecule `C=C(C)[C@H]1CC[C@]2(CO)CC[C@]3(C)[C@@H](CC[C@H]4[C@@]5(C)CC[C@@H](O)C(C)(C)[C@@H]5CC[C@@]43C)[C@H]12`, the activity change, negative = inhibition in [1] is -4.45%. In addition, in [2], the call was inactive.
Turning to `CCC(=O)[C@@]1(C)[C@H](C)C[C@@H]2[C@@H]3CCC4=CC(=O)C=C[C@@]4(C)[C@H]3[C@H](O)C[C@]21C`, the outcome in experiment [2] and in experiment [3] was inactive. For the same molecule, the Potency entry (in experiment [4]; in the experiment with CP203; in the experiment with CP215; in the experiment on DIV17; in the experiment on GB4) was “inactive” each time. For the same molecule, the Potency in the experiment on 7G8 was 2 µM (active); in the experiment on ICS, 3.55 µM (active); in the experiment on W2 it was 5.1 µM (active).
In the case of `O=C(OC[C@@H](O)CO)c1ccccc1Nc1ccnc2cc(Cl)ccc12`, the outcome in experiment [2] and in experiment [3] was inactive. For the same molecule, the Potency with 7G8 was 3.98 µM (active). Further, the Potency entry in the experiment on CP203, with CP215, in the experiment on CP260, in the experiment on CP335 and in the experiment on DFO2036 was “inactive” in each case.
On to `NC(=O)N[C@H]1NC(=O)NC1=O`, for which the activity change, negative = inhibition in [1] was -6.77%. Besides, the call in experiment [2] and in experiment [3] was inactive. Also, the Potency result (in experiment [4]; in the experiment on 7G8; with CP203; with CP215; in the experiment with CP260; with CP335) was “inactive” each time. Further, the Potency result with DIV17, in the experiment on ICS and in the experiment with W2 was “inactive” in each case.

For the origin of these results see PubChem BioAssay (NCATS).
